A short description of test [1]: P-glycoprotein substrates identified in KB-8-5-11 adenocarcinoma cell line, qHTS therapeutic library screen (AID 1346987). Further: nearly all actives have a fitted effect of over 65% in size. Further: potency means the concentration at half of the fitted maximal effect. The method, boiled down: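 Luminescence from CellTiter-Glo, read 5 min after addition, quantified survival of KB-8-5-11 (P-gp-overexpressing) cells exposed to compounds for 72 h. AC50 was derived from concentration-response curves.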
On the technique in general: In qHTS, concentration-response curves come from the screen itself.

Test [2] is described as follows: NS1 protein of Zika virus - qHTS assay to identify small molecule inhibitors in human HEK 293 cells (AID 1347053). Further: series mostly up to about 46 µM; nearly all actives have a fitted effect of over 55% in size. The method, boiled down:
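In this cell-based screen, HEK 293 cultures received compound for one hour before Zika MR766 at MOI = 0.5. NS1 was quantified 24 hours later by TR-FRET, normalized to virus-free wells and infected wells.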

The nature of test [3]: qHTS of pediatric cancer cell lines to identify multiple opportunities for drug repurposing: Primary screen for TC32 cells (AID 1347089). Further: nearly all actives have a fitted effect of over 60% in size. Further: potency means the concentration at half of the fitted maximal effect. The method, boiled down: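 Luminescent CellTiter-Glo read-out of metabolically active TC32 cells after 48 h compound exposure. Primary: MIPE 11-point, 0.78 nM–46 µM; NPC 8-point, 0.59 nM–46 µM. Confirmatory: 11-point dilutions.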
Test [4] is described as follows: qHTS of pediatric cancer cell lines to identify multiple opportunities for drug repurposing: Primary screen for DAOY cells (AID 1347090). Further: nearly all actives have a fitted effect of over 55% in size. Further: potency means the concentration at half of the fitted maximal effect. The method, boiled down:
(§1)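 Eight- or eleven-point concentration series, 48 h treatment at 37 degrees C in growth media; readout CellTiter-Glo luminescence. Potency and efficacy were taken from the concentration-response curves.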

A short description of test [5]: qHTS of pediatric cancer cell lines to identify multiple opportunities for drug repurposing: Primary screen for SJ-GBM2 cells (AID 1347091). Further: potency means the concentration at half of the fitted maximal effect. The method, boiled down: as §1
Test [6] is described as follows: qHTS of pediatric cancer cell lines to identify multiple opportunities for drug repurposing: Primary screen for A673 cells (AID 1347092). Further: nearly all actives have a fitted effect of over 45% in size. Further: potency means the concentration at half of the fitted maximal effect. The method, boiled down:
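A673 cells (500-1,000 cells/well in growth media) were pre-incubated 5 h at 37 degrees C, then exposed to compounds for 48 h. Viability was read as CellTiter-Glo luminescence; concentration-response curves came directly from the primary screen.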

Test [7] is described as follows: qHTS of pediatric cancer cell lines to identify multiple opportunities for drug repurposing: Primary screen for SK-N-MC cells (AID 1347093). Further: potency means the concentration at half of the fitted maximal effect. The method, boiled down:
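Metabolically active cells were quantified by ATP-dependent luminescence (CellTiter-Glo, 15 min at room temperature) following 48 h treatment. Cells had been plated at 500-1,000 per well and settled for 5 h beforehand.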

Test [8] in a line: qHTS of pediatric cancer cell lines to identify multiple opportunities for drug repurposing: Primary screen for BT-37 cells (AID 1347094). Further: potency means the concentration at half of the fitted maximal effect. The method, boiled down:
(§2)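 500-1,000 cells/well; 5 h pre-incubation 37 °C/5% CO2; compound pinned; 48 h; CellTiter-Glo, 15 min RT; luminescence. MIPE 11-pt from 0.78 nM, NPC 8-pt from 0.59 nM final. Bortezomib 2.3 µM final as positive control.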

The nature of test [9]: qHTS of pediatric cancer cell lines to identify multiple opportunities for drug repurposing: Primary screen for NB-EBc1 cells (AID 1347095). Further: potency means the concentration at half of the fitted maximal effect. The method, boiled down:
as §2

The nature of test [10]: qHTS of pediatric cancer cell lines to identify multiple opportunities for drug repurposing: Primary screen for U-2 OS cells (AID 1347096). Further: nearly all actives have a fitted effect of over 50% in size. The method, boiled down:
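Cells (500-1,000/well) in growth media were settled 5 h at 37 degrees C, then given compounds for 48 h. Viability was read as CellTiter-Glo luminescence. Primary runs used MIPE at 11 points (0.78 nM-46 µM) and NPC at 8 points (0.59 nM-46 µM); follow-ups used 11 points.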

Test [11] in a line: qHTS of pediatric cancer cell lines to identify multiple opportunities for drug repurposing: Primary screen for Saos-2 cells (AID 1347097). Further: nearly all actives have a fitted effect of over 40% in size. Further: potency means the concentration at half of the fitted maximal effect. The method, boiled down: as §2
A short description of test [12]: qHTS of pediatric cancer cell lines to identify multiple opportunities for drug repurposing: Primary screen for SK-N-SH cells (AID 1347098).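 Further: DMSO served as neutral control and bortezomib at 2.3 µM as positive control; nearly all actives have a fitted effect of over 65% in size.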 The method, boiled down: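 Cells (500-1,000/well) rested 5 h, then received compounds for 48 h; metabolically active cells were measured by CellTiter-Glo luminescence. Final concentrations spanned up to 46 µM (MIPE, 11-point) or 0.59 nM-46 µM (NPC, 8-point) in primary screens, 11-point in follow-ups.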

A short description of test [13]: qHTS of pediatric cancer cell lines to identify multiple opportunities for drug repurposing: Primary screen for NB1643 cells (AID 1347099). Further: nearly all actives have a fitted effect of over 50% in size. The method, boiled down:
as §2

Test [14] deals with T1, Tyrosine-protein phosphatase non-receptor type substrate 1 (Homo sapiens) + Leukocyte surface antigen CD47 (Homo sapiens) (UniProt P78324+Q08722). The test is described as follows: CD47-SIRPalpha protein protein interaction - LANCE assay qHTS validation (AID 1347057; active means well fitted curve in the direction sought with a large enough effect in the signal ratio, with a control signal flat, not every such curve was filed as active; the % refers to the signal ratio; further: series mostly up to about 38 µM). The method, boiled down:
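Inhibition of soluble CD47/SIRPalpha ectodomain association by titrated compounds, measured as 665/615 nm time-resolved FRET ratio after sequential 30 min room-temperature incubations.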
Background: TR-FRET usually uses a lanthanide donor and a delayed reading to cut background.

Test [15] addresses T1, Tyrosine-protein phosphatase non-receptor type substrate 1 (Homo sapiens) + Leukocyte surface antigen CD47 (Homo sapiens). Put plainly: CD47-SIRPalpha protein protein interaction - HTRF assay qHTS validation (AID 1347058; active means well fitted curve in the direction sought with a large enough effect in the signal ratio, not every such curve was filed as active; the % refers to the signal ratio; further: series mostly up to about 38 µM). The method, boiled down:
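Soluble extracellular domains (6His-CD47, Avi-tag-biotinylated SIRPalpha) in PBS pH 7.4 with 0.05% IGEPAL CA-630. Compounds were preincubated 30 min at RT with CD47 and anti-His-Eu, then SIRPalpha and SAV-XL665 were added. TR-FRET 665/615 ratio.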

Test [16] shares this target. The test is described as follows: CD47-SIRPalpha protein protein interaction - Alpha assay qHTS validation (AID 1347059).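 Further: bead proximity luminescence from CD47 binding SIRPalpha after compound preincubation with SIRPalpha.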 The method, boiled down:
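In PBS (pH 7.4) with 0.05% IGEPAL CA-630, compound is preincubated with biotin-Avi-SIRPalpha ectodomain before His-CD47 ectodomain and affinity beads are added. Light-protected room-temperature incubations; AlphaScreen readout.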

Test [17] in a line: Natriuretic polypeptide receptor (hNpr1) antagonism - Pilot counterscreen GloSensor control cell line (AID 1347045; calls by dose curve; further: series mostly up to about 38 µM). The method, boiled down:
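Cells were first seeded and incubated overnight at 37C, then loaded with 2% GloSensor substrate for 2 h. Compounds were added for 30 min at room temperature, followed by a baseline read, 50 uM SNP and a final read after 20 min.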
In general terms: Counterscreens check selectivity or assay interference.

The target of test [18] is Atrial natriuretic peptide receptor 2 (Homo sapiens) (UniProt P20594). Put plainly: Natriuretic polypeptide receptor (hNpr2) antagonism - Pilot subtype selectivity assay (AID 1347050; calls by dose curve). The method, boiled down:
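Read-out: GloSensor luminescence (CCD imager), baseline vs post-stimulation. HEK293 cells expressing hNpr2; compounds pre-incubated 30-50 min at ambient temperature; hNppC 1 nM final, 20 min.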

The target in test [19] is Parathyroid hormone/parathyroid hormone-related peptide receptor (Homo sapiens) (UniProt Q03431). Put plainly: qHTS for PTHR1 Agonists: Optimization Screen against the NCGC LOPAC library (AID 1347079).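 Further: GloSensor cAMP luminescence in HEK-293 GP2 cells expressing human PTHR1 with IBMX.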 The method, boiled down: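 HEK-293 GP2 cells, PTHR1 + GloSensor cAMP; 3000 cells/well, o/n. Luciferin + IBMX 0.5mM each (stock), 1 hr 37C. Cpd titration, 1 hr 37C. Lum after 15 min RT. Ctrl M-PTH(1-15) top 10uM.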
Chain of Parathyroid hormone/parathyroid hormone-related peptide receptor (Homo sapiens) (Q03431 whole entry, looked up): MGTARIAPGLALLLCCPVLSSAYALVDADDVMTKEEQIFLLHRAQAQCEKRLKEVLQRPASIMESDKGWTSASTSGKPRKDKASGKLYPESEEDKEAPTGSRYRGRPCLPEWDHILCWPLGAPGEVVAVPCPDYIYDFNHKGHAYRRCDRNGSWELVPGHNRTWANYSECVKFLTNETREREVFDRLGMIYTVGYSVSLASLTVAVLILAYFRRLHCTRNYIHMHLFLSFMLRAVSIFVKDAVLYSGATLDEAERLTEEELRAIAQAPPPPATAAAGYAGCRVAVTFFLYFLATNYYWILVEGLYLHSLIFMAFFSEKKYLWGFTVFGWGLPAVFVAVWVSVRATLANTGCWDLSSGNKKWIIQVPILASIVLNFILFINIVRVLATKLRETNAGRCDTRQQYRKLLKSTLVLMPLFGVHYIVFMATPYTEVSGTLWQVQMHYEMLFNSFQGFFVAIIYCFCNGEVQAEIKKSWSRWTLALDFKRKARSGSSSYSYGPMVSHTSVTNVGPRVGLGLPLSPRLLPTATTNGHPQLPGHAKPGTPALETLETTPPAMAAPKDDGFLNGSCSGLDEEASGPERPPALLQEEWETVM

A number with no mark means an inactive call. Results filed as inconclusive are left out. Activity calls are given as the source filed them. Unless noted, the call rests on the fitted dose curve; in most records, active means well fitted curve in the direction sought with a large enough effect; inconclusive means small, poorly fitted or top-dose-only effect, or another doubt; inactive means no such curve, though single readings can be large; an effect the other way counts as inactive or inconclusive.

T1 sequence (P78324 whole entry, looked up, the tested form may be a part): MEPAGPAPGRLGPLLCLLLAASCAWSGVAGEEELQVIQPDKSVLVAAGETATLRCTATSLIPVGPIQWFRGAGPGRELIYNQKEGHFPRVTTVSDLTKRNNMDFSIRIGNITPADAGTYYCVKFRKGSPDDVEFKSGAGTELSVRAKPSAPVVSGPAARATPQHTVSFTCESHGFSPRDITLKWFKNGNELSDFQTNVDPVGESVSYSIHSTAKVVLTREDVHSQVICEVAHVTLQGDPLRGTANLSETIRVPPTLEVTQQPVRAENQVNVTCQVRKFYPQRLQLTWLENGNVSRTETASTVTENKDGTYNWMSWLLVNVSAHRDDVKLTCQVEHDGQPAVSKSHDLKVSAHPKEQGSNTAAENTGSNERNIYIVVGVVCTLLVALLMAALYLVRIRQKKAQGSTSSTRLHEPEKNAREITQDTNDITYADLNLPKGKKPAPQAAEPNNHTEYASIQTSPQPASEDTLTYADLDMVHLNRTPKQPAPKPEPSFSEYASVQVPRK
T1 sequence (Q08722 whole entry, looked up, the tested form may be a part): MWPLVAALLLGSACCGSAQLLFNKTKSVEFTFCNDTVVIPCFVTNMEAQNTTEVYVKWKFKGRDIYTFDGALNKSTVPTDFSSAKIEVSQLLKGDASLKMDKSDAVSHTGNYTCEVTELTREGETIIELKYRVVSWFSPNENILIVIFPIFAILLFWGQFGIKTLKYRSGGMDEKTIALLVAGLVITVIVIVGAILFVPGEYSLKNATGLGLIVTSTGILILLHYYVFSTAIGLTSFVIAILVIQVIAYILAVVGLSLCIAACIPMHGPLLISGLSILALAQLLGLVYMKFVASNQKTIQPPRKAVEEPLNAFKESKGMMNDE
Chain of Atrial natriuretic peptide receptor 2 (Homo sapiens) (P20594 whole entry, looked up): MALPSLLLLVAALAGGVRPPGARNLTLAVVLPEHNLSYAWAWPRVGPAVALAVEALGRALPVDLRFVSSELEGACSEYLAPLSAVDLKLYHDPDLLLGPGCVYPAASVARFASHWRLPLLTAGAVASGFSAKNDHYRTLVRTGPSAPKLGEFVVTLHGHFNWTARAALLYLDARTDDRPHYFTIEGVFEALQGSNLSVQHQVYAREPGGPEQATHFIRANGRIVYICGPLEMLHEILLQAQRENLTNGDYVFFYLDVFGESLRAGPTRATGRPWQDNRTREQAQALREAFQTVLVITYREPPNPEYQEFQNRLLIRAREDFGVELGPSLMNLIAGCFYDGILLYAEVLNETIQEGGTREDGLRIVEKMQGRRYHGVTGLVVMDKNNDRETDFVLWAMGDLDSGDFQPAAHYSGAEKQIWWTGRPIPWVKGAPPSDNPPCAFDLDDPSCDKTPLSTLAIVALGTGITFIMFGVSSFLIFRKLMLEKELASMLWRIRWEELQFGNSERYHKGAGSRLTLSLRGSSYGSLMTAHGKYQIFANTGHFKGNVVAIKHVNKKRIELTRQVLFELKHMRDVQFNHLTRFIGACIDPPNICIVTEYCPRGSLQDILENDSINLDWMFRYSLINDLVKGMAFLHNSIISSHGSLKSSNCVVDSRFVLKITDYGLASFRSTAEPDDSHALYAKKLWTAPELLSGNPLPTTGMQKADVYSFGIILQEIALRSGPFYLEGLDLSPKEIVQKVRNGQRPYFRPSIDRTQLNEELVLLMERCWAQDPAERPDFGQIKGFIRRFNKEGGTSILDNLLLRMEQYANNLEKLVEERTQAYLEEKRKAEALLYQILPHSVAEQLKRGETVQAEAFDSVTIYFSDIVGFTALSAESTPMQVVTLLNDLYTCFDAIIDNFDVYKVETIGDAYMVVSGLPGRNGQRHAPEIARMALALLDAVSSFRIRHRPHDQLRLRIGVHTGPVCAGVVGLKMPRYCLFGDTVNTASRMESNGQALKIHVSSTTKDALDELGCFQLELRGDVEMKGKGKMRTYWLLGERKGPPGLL

Regarding `Cc1ccc(C(=O)c2ccc(CC(=O)O)n2C)cc1`, the Potency result in test [1], in test [2], in test [3], in test [4], in test [5] and in test [6] was “inactive” in each case. In addition, the Potency entry in [7], in test [8], in [9], in test [10], in [11] and in test [12] was “inactive” each time. For the same compound, the Potency entry in test [13] is “inactive”.

As for `CC(C(=O)O)c1ccc(C(=O)c2cccs2)cc1` (stereo unspecified), the Potency entry in [1], in test [2], in test [3], in test [4], in test [5] and in test [6] was “inactive” each time. The Potency result in test [7], in [8], in test [9], in [10], in test [12] and in test [13] was “inactive” in each case.

With `C=CCCCCCCCCC(=O)O`, the Potency result in [1], in test [2], in test [3], in [4], in test [5] and in test [6] was “inactive” each time. The Potency result in [7], in test [8], in [9], in test [10], in test [11] and in test [12] was “inactive” throughout. The Potency entry in test [13] is “inactive”.

As to `O=C(Nc1ccc2[nH]ncc2c1)C1CCC1`, the Potency result in test [1], in test [2], in [14] and in test [16] was “inactive” in each case. In test [15], the outcome was inactive.

Take `CCCCCCCCCCCCCCCC(=O)OC(C)C`: the Potency entry in test [1], in test [2], in test [3], in test [4], in test [5] and in [6] was “inactive” each time. In addition, the Potency result in [7], in [8], in [9], in [10], in test [11] and in test [12] was “inactive” in each case. Moreover, the Potency entry in [13] was “inactive”.

On to `CC(N)C(=O)OC(C)(C)Cc1ccc(Cl)cc1` (stereo unspecified), for which the Potency result in test [1], in [17], in test [18], in test [2], in [14] and in [16] was “inactive” throughout. Further, the Potency result in [19], in test [3], in [4], in test [5], in test [6] and in test [7] was “inactive” in each case. Also, the Potency result in test [8], in test [9], in [10], in [11], in test [12] and in test [13] was “inactive” in each case. Further, the result in test [15] was inactive.

With `CN(CCCOc1ccc(Cc2ccccc2)cc1)CCC(=O)O`, the Potency entry in test [1], in [2], in test [14] and in [16] was “inactive” each time. Besides, the outcome in [15] was inactive.

Take `CC(=O)SCC(CC(=O)c1ccc(C)cc1)C(=O)O` (stereo unspecified): the Potency entry in test [1], in test [2], in test [3], in test [4], in test [5] and in test [6] was “inactive” each time. The Potency entry in [7], in test [8], in [9], in [10], in test [12] and in [13] was “inactive” each time.

For the compound `CCCCCCCCCCCCCCCCCC(=O)O`, the Potency result in test [1], in test [2], in [3], in test [4], in [5] and in [6] was “inactive” throughout. The Potency result in test [7], in [8], in test [9], in test [10], in test [11] and in [12] was “inactive” throughout. In test [13], the Potency result was “inactive”.

Consider `CCCSc1ccc2nc(NC(=O)OC)[nH]c2c1`, for which the Potency in [1] was 556 nM (active); in test [3], 938 nM (active); in [4], 1330 nM (active); in test [5], 422 nM (active); in [6] it was 841 nM (active); in test [7], 841 nM (active). Besides, the Potency in test [8] was 2460 nM (active); in test [9] it was 266 nM (active); in test [11], 4220 nM (active). In addition, the Potency entry in [2] is “inactive”.

As to `CCOC(=O)c1ccccc1O`, the Potency result in test [1], in [2], in test [3], in test [4], in test [5] and in test [7] was “inactive” each time. The Potency result in test [8], in test [9], in [10], in test [11], in test [12] and in test [13] was “inactive” in each case. Also, the Potency in test [6] is 1 nM (active).

On to `Nc1ccc(C(=O)O)c(O)c1`, for which the Potency result in test [1], in test [2], in test [3], in [4], in test [5] and in test [6] was “inactive” throughout. Besides, the Potency entry in test [7], in [8], in test [9], in test [10], in test [11] and in test [12] was “inactive” throughout. Also, the Potency entry in test [13] is “inactive”.

On to `Cc1c(N)c(=O)n(-c2ccccc2)n1C`, for which the Potency entry in test [1], in test [2], in [3], in test [4], in test [5] and in test [6] was “inactive” throughout. Moreover, the Potency entry in test [7], in test [8], in [9], in [10], in test [11] and in test [12] was “inactive” in each case. Also, the Potency entry in test [13] is “inactive”.

In the case of `O=C(O)/C=C/C(O)c1ccc(Cl)cc1` (stereo unspecified), the Potency entry in test [1], in test [17], in test [18] and in test [19] was “inactive” each time.

As for `O=C(O)Cc1ccc(-c2ccccc2)cc1`, the Potency entry in test [1], in test [2], in test [3], in [4], in test [5] and in [6] was “inactive” in each case. Also, the Potency entry in [7], in test [8], in test [9], in test [10], in [11] and in [12] was “inactive” in each case. In [13], the Potency entry is “inactive”.

(Values after PubChem BioAssay (NCATS).)
